Data: PubChem BioAssay AID1794835 (Parasite Biology Lab, Institute for Biomedicine and …, 2023)
Among all 2,500 compounds or so, about 45 (2%) were called active. The sample holds actives, similar compounds and a random draw of the others, so the mix is not that of the screen. No stated cut-off is given here; in the data, active means inhibition mostly above about 45% (no sharp cut-off); inactive means mostly below about 37%.

Assay: anti-Giardia activity of synthetic compounds – Compounds Australia Scaffold Library subset, 24/48 h, primary screen (AID 1794835);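 on inhibition: 0% = parasite counts in DMSO vehicle wells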
Settings: Giardia lamblia BRIS/91/HEPU/1279 trophozoite counts, imaging, at 10 µM
[1] = measured here: growth inhibition at 24 h, stronger effect = higher value

With `O=C(Cc1ccccc1)NCc1nc(-c2ccc3c(c2)nnn3C2CCCC2)no1` as the molecule, how does the inhibition read?
Its inhibition is “inactive”.

Which inhibition (stronger effect = higher value) does the source give for `O=C(NCc1cccc(C(F)(F)F)c1)C1CCCN(c2nccnc2Oc2ccccc2)C1` (stereo unspecified) here?
The inhibition was 15.6% (inactive).

For `COc1ccc(CNC(=O)N2CCC(c3ccn4ncc(C(=O)N5CCOCC5)c4c3)CC2)cc1`, which inhibition (stronger effect = higher value) is on record?
Its inhibition is 0.7% (inactive).

What about the inhibition [1] of the same molecule?
The inhibition was 3.8%.

With `CCCCN(CCCC)S(=O)(=O)c1ccc2c(c1)CCCC(=O)N2` as the molecule, how does the inhibition (stronger effect = higher value) read?
The inhibition was 27.2% (inactive).

And the inhibition [1]?
The inhibition was 13.8%.

For `COCCCN(Cc1ccco1)C(=O)Cn1cnc2onc(-c3ccc(Cl)cc3)c2c1=O`, which inhibition is on record?
Its inhibition is “inactive”.

With `CCCn1nc(C(=O)N2CCCN(C(C)=O)CC2)ccc1=O` as the molecule, how does the inhibition read?
The inhibition was “inactive”.

Which inhibition does the source give for `NCc1c2n(c(=O)n(CC(=O)Nc3ccc4c(c3)OCCO4)c1=O)CCCCC2` here?
The inhibition was “inactive”.

With `CCc1nc(-c2cc(S(=O)(=O)NCc3ccccc3)c(C)s2)no1` as the molecule, how does the inhibition read?
Its inhibition is “inactive”.

For `Cc1sc(-c2ccc(=O)[nH]n2)cc1S(=O)(=O)NCc1cccnc1`, which inhibition is on record?
Its inhibition is “inactive”.

Which results are given for `CCc1nc(-c2cc(S(=O)(=O)NCc3ccc(F)c(Cl)c3)c(C)s2)cs1`?
inhibition (stronger effect = higher value): 43.9% (active); inhibition [1]: 15.2%

For `CCNS(=O)(=O)c1cc(-c2ccc(=O)n(CC)n2)sc1C`, which inhibition is on record?
Its inhibition is “inactive”.

With `Cc1sc(C(=O)N2CCCC2)c2ncnc(NCc3ccc(F)c(Cl)c3)c12` as the molecule, how does the inhibition (stronger effect = higher value) read?
Its inhibition is 23.9% (inactive).

And the inhibition [1]?
Its inhibition is 14.4%.

Which results are given for `Cc1cccc(CNS(=O)(=O)c2cc(-c3csc(C)n3)sc2C)c1`?
inhibition (stronger effect = higher value): 63.6% (active); inhibition [1]: 21.2%

Which inhibition (stronger effect = higher value) does the source give for `CN1CCN(CC2CCN(C(=O)Cc3cccc4ccccc34)CC2)CC1` here?
Its inhibition is 17.7% (inactive).

With `COc1cccc(-c2noc(Nc3cccc(C)c3)n2)c1` as the molecule, how does the outcome read?
The outcome was “inactive”.

And the inhibition [1]?
Its inhibition is 3.1%.

Which inhibition (stronger effect = higher value) does the source give for `Fc1cccc(Nc2c3c(nc4ccccc24)CCC3)c1` here?
The inhibition was 55.5% (active).

What about the inhibition [1] of the same molecule?
The inhibition was 2.3%.

Which results are given for `COc1cccc(Nc2c3c(nc4ccccc24)CCC3)c1`?
inhibition (stronger effect = higher value): 62.3% (active); inhibition [1]: 22%

With `COc1cccc(Nc2nc(N3CCN(c4ccccc4)CC3)nc3c2cnn3C)c1` as the molecule, how does the inhibition (stronger effect = higher value) read?
Its inhibition is 5.8% (inactive).

And the inhibition [1]?
The inhibition was 6.1%.

For `CCc1cccc(NC(=O)C2CCCN(S(=O)(=O)c3c(C)noc3C)C2)c1` (stereo unspecified), which outcome is on record?
Its outcome is “inactive”.

What about the inhibition [1] of the same molecule?
Its inhibition is 13.3%.

Which inhibition does the source give for `O=C1CSCN1CC(=O)N1CCCCC1c1cc2ccccc2[nH]1` (stereo unspecified) here?
Its inhibition is “inactive”.

With `COc1ccc(C2=Nc3ccccc3N(Cc3cccc(F)c3)C(=O)C2)cc1` as the molecule, how does the inhibition (stronger effect = higher value) read?
Its inhibition is 30.2% (inactive).

And the inhibition [1]?
The inhibition was 8.7%.

With `COc1ccc(-n2ccn(CC(=O)Nc3cccc(F)c3)c2=O)cc1` as the molecule, how does the inhibition read?
Its inhibition is “inactive”.

For `COc1ccc(C2=Nc3ccccc3N(CC(=O)Nc3cccc(F)c3)C(=O)C2)cc1`, which inhibition (stronger effect = higher value) is on record?
The inhibition was 40.3% (active).

And the inhibition [1]?
Its inhibition is 12.6%.

For `CNC(=O)N1C[C@@H](CN(C)C)[C@@H](C2CCN(CCC(C)C)CC2)C1`, which outcome is on record?
Its outcome is “inactive”.

What about the inhibition [1] of the same molecule?
Its inhibition is 13.1%.

For `COc1ccc(CNS(=O)(=O)c2ccc3onc(C(=O)N4CCCCC4)c3c2)cc1OC`, which outcome is on record?
The outcome was “inactive”.

What about the inhibition [1] of the same molecule?
The inhibition was 3.7%.

With `Cc1ccc(NC(=O)c2ncoc2-c2ccco2)cc1Cl` as the molecule, how does the inhibition read?
The inhibition was “inactive”.

With `CCN1CCc2nc(NC(=O)c3ccccc3)sc2C1` as the molecule, how does the inhibition read?
The inhibition was “inactive”.

With `CC(=O)c1c(C)[nH]c(C(=O)Nc2nc(-c3ccco3)c(-c3ccco3)s2)c1C` as the molecule, how does the inhibition (stronger effect = higher value) read?
Its inhibition is 52.8% (active).

What about the inhibition [1] of the same molecule?
Its inhibition is 25%.

Which inhibition does the source give for `O=C(NCc1ccccc1)c1cc(-c2ccco2)on1` here?
Its inhibition is “inactive”.

Which inhibition (stronger effect = higher value) does the source give for `O=C(Nc1nc(-c2ccco2)c(-c2ccco2)s1)c1ccccc1` here?
The inhibition was 71.2% (active).

What about the inhibition [1] of the same molecule?
Its inhibition is 27.2%.
